# Only some compounds are listed: those with a hit (about 5.2% of all), similar ones and a draw of the others.
# PfM18AAP inh – PfM18AAP enzyme inhibition; recombinant PfM18AAP, H-Glu-NHMec fluorogenic cleavage; AID 1822; 290,000 compounds, 1.2% hits; inhibition, % at 7.35 µM;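 active = inhibition above the campaign mean inhibition over all tested compounds plus 3 SD, cut at about 28% in these data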
# A3A deaminase – blocks human APOBEC3A ssDNA deamination | P31941 | inhibition, % at 20 µM | AID 493011 | 330,000 compounds, 0.41% hits | recombinant A3A, FAM/TAMRA ssDNA deamination fluorescence;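 active = at least 40% inhibition at 20 µM here, with at most 30% in a related deaminase screen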
# Target sequence (P31941 whole entry, looked up): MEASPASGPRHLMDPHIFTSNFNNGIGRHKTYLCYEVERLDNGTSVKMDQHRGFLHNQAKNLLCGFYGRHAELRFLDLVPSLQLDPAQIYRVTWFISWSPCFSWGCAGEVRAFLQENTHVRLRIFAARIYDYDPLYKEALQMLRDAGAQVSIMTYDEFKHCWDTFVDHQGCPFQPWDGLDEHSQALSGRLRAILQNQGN
# ALR inh – inhibitors of human sulfhydryl oxidase ALR; P55789; AID 485317; 290,000 compounds, 3.8% hits; inhibition, % (test concentration not listed); purified ALR, DTT oxidation, H2O2 HRP-luminol luminescence;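 active = mean replicate inhibition above about 79%, with every replicate also reaching it, limit read from the data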
# Target sequence (P55789 whole entry, looked up): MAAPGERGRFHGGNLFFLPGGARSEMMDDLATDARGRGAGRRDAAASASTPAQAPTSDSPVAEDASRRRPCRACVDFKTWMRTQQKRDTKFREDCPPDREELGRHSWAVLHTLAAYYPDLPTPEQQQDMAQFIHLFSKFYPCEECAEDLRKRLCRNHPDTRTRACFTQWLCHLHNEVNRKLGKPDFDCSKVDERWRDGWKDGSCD
# CR mimetic SO – lowers age-related superoxide in aged yeast cells; S. cerevisiae aged cells, superoxide DHE fluorescence; hits give low values; superoxide response (% of plate mean), % at 10 µM; 330,000 compounds, 0.18% hits; AID 2690;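 active = superoxide response under a set limit, about three screen SD below normal, cut at about 65% in these data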;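 also: yeast aged for seven days with compound at 30 °C before DHE staining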
# CendR NRP1 mod – NRP-1/CendR interaction modulation; FAM-RPARPAR peptide binding to NRP-1, fluorescence polarization; inhibition, % at 25 µM; 360,000 compounds, 0.85% hits;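 active = inhibition or corrected inhibition above about 18%, plus a signal ratio from 0.5 to 1.5, limit read from the data, passing the limit was not always enough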
# A3G deaminase – APOBEC3G (human) deaminase inhibition; Q9HC16; recombinant A3G, ssDNA deamination FAM/TAMRA fluorescence; inhibition, % at 20 µM; 330,000 compounds, 0.28% hits; AID 493012;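 active = inhibition of at least 40% at 20 µM, with no more than 30% in the related APOBEC3A deaminase screen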
# Numbers stand for hits; 0 = inactive; - = not tested or not shown; ! = repeats disagree.
SMILES,PfM18AAP inh,A3A deaminase,ALR inh,CR mimetic SO,CendR NRP1 mod,A3G deaminase
CC(Oc1cccc(Cl)c1)C(=O)Nc1ccc(N2CCOCC2)cc1N1CCOCC1 (stereo not given),-,0,98,0,0,0
O=S(=O)(c1cccc(-c2n[nH]c(=S)n2-c2cccc(C(F)(F)F)c2)c1)N1CCOCC1,-,0,0,0,0,0
Cc1cc(C)cc(NC(=S)Nc2ccccn2)c1,0,0,97,0,0,0
COc1cc(/C=N/NC(=O)c2nc3ccccn3c2C)cc(OC)c1O,0,0,99.1,0,0,0
Nc1nc2c(s1)CCc1c-2cnn1-c1ccccc1,0,0,0,0,0,54
CC(OC(=O)C1=COCCO1)C(=O)NC1CCCC(C)C1C (stereo not given),-,-,-,-,0,-
CCN(CCO)c1ncnc2c1sc1nc(C(C)C)c3c(c12)CC(C)(C)OC3,0,0,0,0,0,0
COCC(=O)Nc1cc(Cl)ccc1C,0,0,0,0,0,0
COc1ccc(-c2coc3cc(O)ccc3c2=O)cc1,-,0,0,0,0,0
O=C(O)Cn1nnnc1SCC(=O)Nc1ccccc1F,0,0,0,0,0,0
O=C(NNc1c(Cl)cccc1Cl)C1CCC1,0,0,0,0,0,0
CCN(CC)c1ccc(NC(=O)c2cccnc2)cc1,0,0,99,0,0,0
O=C(CCN1C(=O)/C(=C/c2ccco2)SC1=S)Nc1ccc(C(=O)O)c(O)c1,28,0,-,0,0,0
CCNC(=O)C1CCCN(C(=O)c2ccc3snnc3c2)CC1 (stereo not given),-,-,-,-,0,-
O=C(CCC(=O)N1CCN(c2ccccc2F)CC1)c1ccc(F)cc1,0,0,0,0,0,0
Cc1ccc(-c2cnn(-c3ccccc3)c2N)cc1,0,0,0,0,0,0
Cc1ccc(C(=O)N2CCCC(N3CCN(c4cccc(C(F)(F)F)c4)CC3)C2)s1 (stereo not given),0,0,0,0,0,0
COc1ccc(-c2cc(-c3n[nH]c(=S)n3-c3ccccc3OC)[nH]n2)cc1,0,0,88.3,0,0,0
Cc1ccc(-c2nnn(CC(=O)N(CC(=O)NC3CCCCC3)c3ccc(F)c(Cl)c3)n2)o1,0,0,0,0,29,0
COc1cccc(CC(=O)OCC(=O)N(C)CC(=O)Nc2ccccc2Cl)c1,-,0,0,0,20,0
NNC(=O)c1cc(-c2ccccc2)sc1N,0,0,97,0,0,0
C=C(C)Cn1c(SCC(=O)O)nnc1-c1ccc(C(C)(C)C)cc1,0,0,0,0,0,0
CCOC(=O)C1=C(SCC(=O)Nc2ccccc2)NC(=O)C(C#N)C12CCCCC2 (stereo not given),0,0,89,0,0,0
O=C(O/N=C/c1ccc2c(c1)OCO2)c1ccccc1Cl,0,0,-,0,-,0
CCn1c(=S)[nH]c2ccccc21,0,0,0,0,0,0
SMILES,PfM18AAP inh,A3A deaminase,ALR inh,CR mimetic SO,CendR NRP1 mod,A3G deaminase
COc1ccc(C2C(C#N)=C(N)Oc3n[nH]c(C)c32)cc1Cn1nnc2ccccc21 (stereo not given),0,0,0,0,0,0
Cc1oc(-c2ccccc2Cl)nc1Cn1cccc1C1=NC(c2ccccc2)CO1 (stereo not given),0,0,0,0,0,0
C[C@]12CC[C@@H]3c4ccc(OC(=O)c5ccccc5)cc4CC[C@H]3[C@@H]1CC[C@@H]2O,0,0,0,0,0,0
Cc1nc(N)nc(Nc2ccc(Cl)cc2)c1Br,0,0,-,0,0,0
Cn1ccsc1=NC(=O)c1ccc([N+](=O)[O-])o1,0,0,0,0,0,0
C[C@@H]1CCCCO[C@H](CN(C)C(=O)Nc2ccc(C(F)(F)F)cc2)[C@@H](C)CN([C@H](C)CO)C(=O)c2cc(NC(=O)Nc3ccc4c(c3)OCO4)ccc2O1,-,-,-,-,0,-
Fc1ccc(CSc2nnc(-c3cnccn3)n2Cc2ccco2)cc1,0,0,86.7,0,0,0
CCN(c1ccccc1)C1(O)C(=O)c2ccccc2C1=O,0,0,95.3,0,0,0
Cc1cccc(C(=O)Nc2scc(CC(C)C)c2C(=O)O)c1,0,0,96,0,0,0
COc1cc(/C=N/n2c(C3CCCCC3)n[nH]c2=S)ccc1O,0,0,98,0,0,0
C1=C(c2ccco2)N2CCN=C2S1,0,0,80,0,0,0
COc1ccc(CN(C)C(=O)COC(=O)c2c(C)nn(-c3ccc(F)cc3)c2Cl)cc1,-,0,0,0,0,0
Cc1cccc(NC(=O)CSCC(=O)OCc2ccccn2)c1,-,0,99,0,0,0
COc1ccc(NC2=C(C(C)=O)C(c3ccc(N(C)C)cc3)C(C(C)=O)C(C)(O)C2)cc1 (stereo not given),0,0,91,0,0,0
